Results as given in ChEMBL document CHEMBL4513141, “CO-ADD screening of NIH (USA) - Clinical Collection” (2021).
Measured potencies and affinities stand elsewhere.

test system: Klebsiella pneumoniae; conditions: Concentration 20 uM; ASSAY_TEST Inhibition of Bacterial Growth; detection method Absorption (OD600); MEDIA CAMHB; plate type 384well; NBS; CORNING #3640; time 18 hr

SMILES	Inhibition
CC(O)CO.N[C@@H](C(=O)N[C@@H]1C(=O)N2C(C(=O)O)=C(CSc3c[nH]nn3)CS[C@H]12)c1ccc(O)cc1	6.28%
CCCN(CCC)S(=O)(=O)c1ccc(C(=O)O)cc1 [PROBENECID]	16.52%
CC(C)(C(=O)c1cccnc1)c1cccnc1 [METYRAPONE]	19.17%
CC(COc1ccccc1)NC(C)C(O)c1ccc(O)cc1.Cl (stereo not drawn) [ISOXSUPRINE HYDROCHLORIDE]	7.34%
O=C1N[C@H](C(=O)O)CS1 [PROCYSTEINE]	8.75%
CC(=O)O.NCc1ccc(S(N)(=O)=O)cc1 [MAFENIDE ACETATE]	13.84%
C[C@]12C[C@H](O)[C@H]3[C@@H](CCC4=CC(=O)CC[C@@]43C)[C@@H]1CC[C@@H]2C(=O)CO [CORTICOSTERONE]	17.2%
O=C(O)CCc1nc(-c2ccccc2)c(-c2ccccc2)o1 [OXAPROZIN]	16.28%
Cl.O=C(c1ccc(OCCN2CCCCC2)cc1)c1c(-c2ccc(O)cc2)sc2cc(O)ccc12 [RALOXIFENE HYDROCHLORIDE]	7.01%
CSc1nc2cc(Cl)c(Oc3cccc(Cl)c3Cl)cc2[nH]1 [TRICLABENDAZOLE]	-0.37%
CCOC(=O)C1=C(C)NC(C)=C(C(=O)OC)C1c1cccc(Cl)c1Cl (stereo not drawn) [FELODIPINE]	7.48%
CC(C)NCC(O)COc1ccc(CCOCC2CC2)cc1.Cl (stereo not drawn) [BETAXOLOL HYDROCHLORIDE]	15.59%
CCCN1CCCC[C@H]1C(=O)Nc1c(C)cccc1C.Cl [ROPIVACAINE HYDROCHLORIDE]	12.03%
CC(Cc1ccccc1)(NC(=O)CN)c1ccccc1.Cl (stereo not drawn) [REMACEMIDE HYDROCHLORIDE]	8.63%
O=C(CCNNC(=O)c1ccncc1)NCc1ccccc1 [NIALAMIDE]	13.86%
CCN1CC(CCN2CCOCC2)C(c2ccccc2)(c2ccccc2)C1=O.Cl (stereo not drawn)	1.35%
C[C@H]1[C@@H](OC(=O)CCC(=O)O)O[C@@H]2O[C@@]3(C)CC[C@H]4[C@H](C)CC[C@@H]1[C@@]24OO3	13.77%
CC(Cc1ccc(O)c(O)c1)(NN)C(=O)O.O (stereo not drawn)	11.66%

SMILES	Inhibition
CC1=C(/C=C/C(C)=C/C=C/C(C)=C\C(=O)O)C(C)(C)CCC1 [ISOTRETINOIN]	9.94%
CN(C)CC[C@@H](c1ccc(Cl)cc1)c1ccccn1.O=C(O)/C=C\C(=O)O [DEXCHLORPHENIRAMINE MALEATE]	21.61%
CC1Cc2ccccc2N1NC(=O)c1ccc(Cl)c(S(N)(=O)=O)c1 (stereo not drawn) [INDAPAMIDE]	9.63%
CC(=O)Nc1nnc(S(N)(=O)=O)s1 [ACETAZOLAMIDE]	10.3%
CCCCNC(=O)NS(=O)(=O)c1ccc(C)cc1 [TOLBUTAMIDE]	16.6%
CCCCN1CCCC1CNC(=O)c1cc(C#N)c2ccccc2c1OC (stereo not drawn) [NAFADOTRIDE]	16.43%
COc1cc(C(=O)NS(=O)(=O)c2ccccc2C)ccc1Cc1cn(C)c2ccc(NC(=O)OC3CCCC3)cc12 [ZAFIRLUKAST]	3.3%
Cl.Clc1ccccc1CN1CCc2sccc2C1 [TICLOPIDINE HYDROCHLORIDE]	-0.77%
COc1cc2nc(N3CCN(C(=O)C4COc5ccccc5O4)CC3)nc(N)c2cc1OC (stereo not drawn) [DOXAZOSIN]	13.22%
CC(=O)NS(=O)(=O)c1ccc(N)cc1 [SULFACETAMIDE]	11.67%
CNNCc1ccc(C(=O)NC(C)C)cc1.Cl [PROCARBAZINE HYDROCHLORIDE]	8%
COc1c2occc2cc2ccc(=O)oc12 [METHOXSALEN]	9.19%
Nc1nc(Cl)nc2c1ncn2[C@@H]1O[C@H](CO)[C@@H](O)[C@H]1O	2.26%
O=C(O)COCCN1CCN([C@H](c2ccccc2)c2ccc(Cl)cc2)CC1 [LEVOCETIRIZINE]	20.22%
Br.CN(C)CCCC1(c2ccc(F)cc2)OCc2cc(C#N)ccc21 (stereo not drawn) [CITALOPRAM HYDROBROMIDE]	0.36%
CN(C)c1nc(N(C)C)nc(N(C)C)n1 [ALTRETAMINE]	4.59%
C[C@]12CC[C@@H]3c4ccc(O)cc4CC[C@H]3[C@@H]1CC[C@@H]2O [ESTRADIOL]	5.27%
CC(C)NCC(O)COc1ccc(CC(N)=O)cc1 (stereo not drawn) [ATENOLOL]	8.57%

test system: Candida albicans; conditions: 20 µM

SMILES	Inhibition
CC(O)CO.N[C@@H](C(=O)N[C@@H]1C(=O)N2C(C(=O)O)=C(CSc3c[nH]nn3)CS[C@H]12)c1ccc(O)cc1	12.3%
CC(C)(C(=O)c1cccnc1)c1cccnc1 [METYRAPONE]	2.49%
CC(COc1ccccc1)NC(C)C(O)c1ccc(O)cc1.Cl (stereo not drawn) [ISOXSUPRINE HYDROCHLORIDE]	3.25%
O=C1N[C@H](C(=O)O)CS1 [PROCYSTEINE]	3.85%
CC(=O)O.NCc1ccc(S(N)(=O)=O)cc1 [MAFENIDE ACETATE]	0.67%
C[C@]12C[C@H](O)[C@H]3[C@@H](CCC4=CC(=O)CC[C@@]43C)[C@@H]1CC[C@@H]2C(=O)CO [CORTICOSTERONE]	2.69%
O=C(O)CCc1nc(-c2ccccc2)c(-c2ccccc2)o1 [OXAPROZIN]	18.9%
Cl.O=C(c1ccc(OCCN2CCCCC2)cc1)c1c(-c2ccc(O)cc2)sc2cc(O)ccc12 [RALOXIFENE HYDROCHLORIDE]	0.43%
Nc1ccc(O)c(C(=O)O)c1 [MESALAMINE]	1.32%
CSc1nc2cc(Cl)c(Oc3cccc(Cl)c3Cl)cc2[nH]1 [TRICLABENDAZOLE]	7.82%
CCOC(=O)C1=C(C)NC(C)=C(C(=O)OC)C1c1cccc(Cl)c1Cl (stereo not drawn) [FELODIPINE]	1.71%
CC(C)NCC(O)COc1ccc(CCOCC2CC2)cc1.Cl (stereo not drawn) [BETAXOLOL HYDROCHLORIDE]	2.88%
CCCN1CCCC[C@H]1C(=O)Nc1c(C)cccc1C.Cl [ROPIVACAINE HYDROCHLORIDE]	3.24%
CC(Cc1ccccc1)(NC(=O)CN)c1ccccc1.Cl (stereo not drawn) [REMACEMIDE HYDROCHLORIDE]	4.18%
O=C(CCNNC(=O)c1ccncc1)NCc1ccccc1 [NIALAMIDE]	4.06%
CCN1CC(CCN2CCOCC2)C(c2ccccc2)(c2ccccc2)C1=O.Cl (stereo not drawn)	4.41%
C[C@H]1[C@@H](OC(=O)CCC(=O)O)O[C@@H]2O[C@@]3(C)CC[C@H]4[C@H](C)CC[C@@H]1[C@@]24OO3	26.5%
CC(Cc1ccc(O)c(O)c1)(NN)C(=O)O.O (stereo not drawn)	2.35%
CC1=C(/C=C/C(C)=C/C=C/C(C)=C\C(=O)O)C(C)(C)CCC1 [ISOTRETINOIN]	1.42%

SMILES	Inhibition
CN(C)CC[C@@H](c1ccc(Cl)cc1)c1ccccn1.O=C(O)/C=C\C(=O)O [DEXCHLORPHENIRAMINE MALEATE]	2.45%
CC1Cc2ccccc2N1NC(=O)c1ccc(Cl)c(S(N)(=O)=O)c1 (stereo not drawn) [INDAPAMIDE]	-0.23%
CC(=O)Nc1nnc(S(N)(=O)=O)s1 [ACETAZOLAMIDE]	4.56%
CCCCNC(=O)NS(=O)(=O)c1ccc(C)cc1 [TOLBUTAMIDE]	1.06%
CCCCN1CCCC1CNC(=O)c1cc(C#N)c2ccccc2c1OC (stereo not drawn) [NAFADOTRIDE]	4.38%
COc1cc(C(=O)NS(=O)(=O)c2ccccc2C)ccc1Cc1cn(C)c2ccc(NC(=O)OC3CCCC3)cc12 [ZAFIRLUKAST]	0.8%
Cl.Clc1ccccc1CN1CCc2sccc2C1 [TICLOPIDINE HYDROCHLORIDE]	1.25%
COc1cc2nc(N3CCN(C(=O)C4COc5ccccc5O4)CC3)nc(N)c2cc1OC (stereo not drawn) [DOXAZOSIN]	3.14%
CC(=O)NS(=O)(=O)c1ccc(N)cc1 [SULFACETAMIDE]	1.53%
CNNCc1ccc(C(=O)NC(C)C)cc1.Cl [PROCARBAZINE HYDROCHLORIDE]	2.55%
COc1c2occc2cc2ccc(=O)oc12 [METHOXSALEN]	5.22%
Nc1nc(Cl)nc2c1ncn2[C@@H]1O[C@H](CO)[C@@H](O)[C@H]1O	4.78%
O=C([O-])Cc1ccccc1Nc1c(Cl)cccc1Cl.[Na+] [DICLOFENAC SODIUM]	5.99%
O=C(O)COCCN1CCN([C@H](c2ccccc2)c2ccc(Cl)cc2)CC1 [LEVOCETIRIZINE]	0.53%
Br.CN(C)CCCC1(c2ccc(F)cc2)OCc2cc(C#N)ccc21 (stereo not drawn) [CITALOPRAM HYDROBROMIDE]	2.48%
CN(C)c1nc(N(C)C)nc(N(C)C)n1 [ALTRETAMINE]	4.65%
C[C@]12CC[C@@H]3c4ccc(O)cc4CC[C@H]3[C@@H]1CC[C@@H]2O [ESTRADIOL]	5.91%
CC(C)NCC(O)COc1ccc(CC(N)=O)cc1 (stereo not drawn) [ATENOLOL]	3.26%
